This is part of a sample that, as a whole, favours compounds with a hit. Of some 83,000 tested, about 20% had one in any assay.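 Percent growth is the endpoint: 0 to 100 indicates growth inhibition (40 means 60% inhibition), 0 means no net growth, and negative values indicate cell death.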 Values without a mark were called inactive. Active and inactive are the calls of the source. Rule for the calls: active = growth percent below 10; inactive = the rest.
How the values were obtained:
Test in all cases: NCI-60 one-dose screen, 48 h (100 = growth as untreated, 0 = no growth, -100 = all killed)
Settings in all cases: 10 µM unless noted
NCI-H23 lung = system: NCI-H23 lung
NCI-H226 lung = system: NCI-H226 lung
NCI-H322M lung = system: NCI-H322M lung
HOP-62 NSCLC = system: HOP-62 NSCLC
NCI-H460 lung = system: NCI-H460 lung
HOP-92 NSCLC = system: HOP-92 NSCLC
NCI-H522 lung = system: NCI-H522 lung
A549/ATCC NSCLC = system: A549/ATCC NSCLC
786-0 renal = system: 786-0 renal
COLO 205 colon = system: COLO 205 colon

SMILES	growth (NCI-H23 lung)	growth (NCI-H226 lung)	growth (NCI-H322M lung)	growth (HOP-62 NSCLC)	growth (NCI-H460 lung)	growth (HOP-92 NSCLC)	growth (NCI-H522 lung)	growth (A549/ATCC NSCLC)	growth (786-0 renal)	growth (COLO 205 colon)
CN1C(=O)N(C)C2C1NN=c1s/c(=C\c3ccccc3)c(=O)n12 (stereo not given)	64.1%	80.2%	59%	46.9%	17.5%	73.9%	12.5%	39.9%	30.5%	11.9%
CCc1ccccc1-n1c(-c2ccc(Cl)cc2)cc(-c2ccc(OC)cc2)c(C#N)c1=O	102%	108%	126%	103%	99.7%	63.5%	84.8%	103%	92%	117%
CNC(=O)CCN1CCN(CC/C=C2\c3ccccc3Sc3ccc(Cl)cc32)CC1	91%	121%	74.8%	102%	92.6%	-4.86% (active)	85%	-27.4% (active)	75.9%	85.8%
Cc1ccc(/C=C/c2c(C(=O)/C=C/c3ccc(C(F)(F)F)cc3)c(C)nc3ccccc23)cc1	-31.3% (active)	-46.1% (active)	-1.68% (active)	-37.2% (active)	-69.6% (active)	-76% (active)	-10.5% (active)	77.2%	-74.9% (active)	-24.3% (active)
Cc1ccccc1NC(=O)N/C(N)=N/c1nc(C)c(C)s1	42.7%	60%	46.2%	43.9%	10.5%	73.6%	16.3%	40.2%	51.4%	10.1%
O=c1c2cc(F)ccc2sc2c(NCCN3CCCCC3)nc3ccccc3c12	65.6%	77%	70.9%	64.4%	18.3%	34.2%	34.2%	59.1%	41%	48%
CCSC1=NC2C(N(CC)C(=O)N2CC)N1/N=C/C=C/c1ccccc1[N+](=O)[O-] (stereo not given)	21.9%	47.1%	31.2%	33.7%	1.33% (active)	19.8%	-1.31% (active)	19%	19%	3.83% (active)
COc1cccc(/C=C/C(=O)c2c(C)nc3ccccc3c2/C=C/c2ccc(C)cc2)c1OC	49.7%	62.8%	82.1%	70%	26.1%	76.4%	50.5%	94.3%	74.5%	80.6%
Cc1cc(O)c(C2=NN(c3ccc(S(N)(=O)=O)cc3)C(c3ccccc3Cl)C2)cc1Cl (stereo not given)	2.15% (active)	38.7%	48.3%	-6.9% (active)	-36.2% (active)	38.5%	-56.1% (active)	13%	-66.3% (active)	-92.1% (active)
COc1cc(/C=C/C(=O)c2c(C)nc3ccccc3c2/C=C/c2ccc(C)cc2)cc(OC)c1OC	24.4%	28.9%	57.5%	28.7%	-22.1% (active)	69.7%	24.1%	73.1%	28.4%	46.2%
CCc1ccccc1NC(=O)/C(C#N)=C/c1ccc(OC)cc1	98.2%	97.5%	87.8%	96%	104%	86.9%	91.4%	94%	107%	119%
C=C1C(=O)O[C@H]2[C@H]1CC/C(COC(=O)C(=O)c1cn(C)c3ccc(OC)cc13)=C\CC[C@@]1(C)O[C@@H]21	-36.1% (active)	-67.5% (active)	-62.2% (active)	-45.9% (active)	-76.3% (active)	-72.3% (active)	-61.4% (active)	-62% (active)	-87.4% (active)	-57% (active)
Cc1c(Cl)cc(-n2c(=O)c3ccccc3c3ccccc3c2=O)cc1Cl	97.6%	108%	87.3%	92.6%	111%	98.4%	98.7%	102%	98.6%	98.2%
Cc1ccc(CCC(=O)Nc2ncc(Cc3cc(Cl)ccc3Cl)s2)o1	31.9%	45.5%	33.3%	35.6%	5.71% (active)	56.6%	3.08% (active)	23.1%	26.1%	2.59% (active)
Cc1ccc(-c2cc(-c3cccnc3)[nH]c(=O)c2C#N)cc1	103%	99.2%	103%	107%	107%	97.9%	94%	102%	101%	118%
O=C(Nc1ccccc1Cl)Oc1ccc(-c2ccccc2)cc1	93.5%	103%	114%	96.3%	105%	94.4%	103%	104%	97.2%	127%
COc1cc(/C=C2\C(=O)ON=C2C)cc(OC)c1OC	98.6%	100%	95.1%	97%	110%	87.8%	98.5%	96.1%	103%	105%
O=C(Nc1ccc(-n2cc(-c3ccncc3)c(-c3ccc(Cl)c(O)c3)n2)cc1)N1CCOCC1	111%	103%	106%	95.7%	103%	90.6%	94%	111%	101%	97.4%
O=C(c1ccc(Nc2nccc(NCCCCNc3ccnc4cc(Cl)ccc34)n2)cc1)N1CCCCC1	45.3%	91.3%	51.3%	69.7%	12.9%	59.2%	33.2%	25.8%	0.767% (active)	-58.6% (active)
